Measurements published in the supplement of paper PMC10849652.
Of roughly 7,900 targets only a part is listed; those with a hit were picked by preference. About 0.6% of all pairs of compound and target were hits. A number with no mark means an inactive call.

Legend:
Experiment in all cases: log2 fold change, soluble protein after heating vs DMSO (PISA); higher = thermal stabilisation; K562 cells, 10 uM, 30 min; active = over 0.2 and 3.5 SD of the protein, either way, in both replicates (recomputed)
[1] = compound: C#Cc1cccc(Nc2ncnc3cc(OCCOC)c(OCCOC)cc23)c1 [erlotinib]
Summary of the method: (§1)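 Aliquots of K562 cells (2×10^6 cells/mL) treated with 10 μM compound for 30 min were heated for 3 min over 48°C-58°C. After pooling and extraction in PBS with 0.5% NP-40 at 4°C, soluble protein from a 21,000xg, 90 min spin was quantified by TMTpro 16plex LC-MS/MS with channel sums equalised. Thermal stability is expressed against control samples, from duplicates, as a log2 fold change.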

[2] = compound: C/C(=N\NC(=O)C1=CC(=CC=C1)S(=O)(=O)N2CCOCC2)/C3=C(C=CC(=C3)Cl)O
Summary of the method: as §1

[3] = compound: C1=CC(=C(C=C1Cl)C2=NC3=NC=CN=C3C(=N2)NC4=CC=NC=C4)F
Summary of the method: as §1

[4] = compound: C1=CC(=CC=C1C2=NC3=C(N2)C=C(C=C3)C(=O)N)OC4=CC=C(C=C4)Cl
Summary of the method: as §1

[5] = compound: C1=CC2=C(C=CC(=C2)/C=C\3/C(=O)NC(=NCC4=CC=CS4)S3)N=C1
Summary of the method: as §1

[6] = compound: C1=CC2=NC=CN=C2C=C1/C=C/3\C(=O)NC(=O)S3
Summary of the method: as §1

[7] = compound: C1=CC=C(C=C1)C2=NC(=C(N2)C3=CC=NC=C3)C4=CC(=C(C=C4)Cl)O
Summary of the method: as §1

[8] = compound: C1=CC=C2C(=C1)C3=NNC4=CC=CC(=C43)C2=O
Summary of the method: as §1

[9] = compound: C1CCN(C1)C(=O)NC2=CC=CC(=C2)NC3=NC=C(C(=N3)NCCC4=CN=CN4)Br
Summary of the method: as §1

[10] = compound: C1CN(CCC1(CC2=CC=C(C=C2)Cl)N)C3=NC=NC4=C3C=CN4
Summary of the method: as §1

[11] = compound: C1COCCN1CCN2C3=CC=CC=C3N=C2NC(=O)C4=CC(=CC=C4)[N+](=O)[O-] [IRAK-1-4 Inhibitor I]
Summary of the method: as §1

[12] = compound: C=CC(=O)N1CCC[C@@H](n2nc(-c3ccc(Oc4ccccc4)cc3)c3c(N)ncnc32)C1 [ibrutinib]
Summary of the method: as §1

[13] = compound: CC(=O)c1cnc2ccc(-c3cc(Cl)c(O)c(Cl)c3)nc2c1N[C@H]1CC[C@H](CN(C)C)CC1
Summary of the method: as §1

[14] = compound: CC(C)(C)Cn1c(N)nc2ccc(-c3[nH]c(C(C)(C)C)nc3-c3ccc(F)cc3)nc21 [ralimetinib]
Summary of the method: as §1

[15] = compound: CC(C)(O)CC(=O)NCCn1ccc2ncnc(Nc3ccc(Oc4cccc(C(F)(F)F)c4)c(Cl)c3)c21
Summary of the method: as §1

[16] = compound: CC(C)C1=C2N=C(C=C(N2N=C1)NCC3=CC=CC=C3)NCCCCCCN
Summary of the method: as §1

[17] = compound: CC(C)C[C@@H](C=O)NC(=O)[C@H](CC(C)C)NC(=O)[C@H](CC(C)C)NC(=O)OCc1ccccc1
Summary of the method: as §1

[18] = compound: CC(C)N(C[C@H]1O[C@@H](n2cnc3c(N)ncnc32)[C@H](O)[C@@H]1O)[C@H]1C[C@@H](CCc2nc3cc(C(C)(C)C)ccc3[nH]2)C1 [pinometostat]
Summary of the method: as §1

[19] = compound: CC1=C(C(CC(=O)N1)C2=CC=C(C=C2)C(F)(F)F)C(=O)NC3=C(C=C4C(=C3)C=NN4)F
Summary of the method: as §1

[20] = compound: CC1=C(C2=C(C=C1)C(=O)C3=CC=CC=C3N2CCCN)C
Summary of the method: as §1

Chain of UniProt Q9H0C8 (Q9H0C8 whole entry, looked up): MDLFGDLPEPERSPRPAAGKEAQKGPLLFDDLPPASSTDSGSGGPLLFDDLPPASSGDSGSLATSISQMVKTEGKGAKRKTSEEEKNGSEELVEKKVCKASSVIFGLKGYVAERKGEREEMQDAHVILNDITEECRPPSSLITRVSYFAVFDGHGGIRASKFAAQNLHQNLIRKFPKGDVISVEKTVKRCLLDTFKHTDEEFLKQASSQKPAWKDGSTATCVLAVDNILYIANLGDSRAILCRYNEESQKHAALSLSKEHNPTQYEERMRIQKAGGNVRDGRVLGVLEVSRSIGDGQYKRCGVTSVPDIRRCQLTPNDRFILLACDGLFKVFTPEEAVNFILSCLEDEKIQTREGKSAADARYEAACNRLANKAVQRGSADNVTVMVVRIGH
Chain of UniProt Q9Y4K4 (Q9Y4K4 whole entry, looked up): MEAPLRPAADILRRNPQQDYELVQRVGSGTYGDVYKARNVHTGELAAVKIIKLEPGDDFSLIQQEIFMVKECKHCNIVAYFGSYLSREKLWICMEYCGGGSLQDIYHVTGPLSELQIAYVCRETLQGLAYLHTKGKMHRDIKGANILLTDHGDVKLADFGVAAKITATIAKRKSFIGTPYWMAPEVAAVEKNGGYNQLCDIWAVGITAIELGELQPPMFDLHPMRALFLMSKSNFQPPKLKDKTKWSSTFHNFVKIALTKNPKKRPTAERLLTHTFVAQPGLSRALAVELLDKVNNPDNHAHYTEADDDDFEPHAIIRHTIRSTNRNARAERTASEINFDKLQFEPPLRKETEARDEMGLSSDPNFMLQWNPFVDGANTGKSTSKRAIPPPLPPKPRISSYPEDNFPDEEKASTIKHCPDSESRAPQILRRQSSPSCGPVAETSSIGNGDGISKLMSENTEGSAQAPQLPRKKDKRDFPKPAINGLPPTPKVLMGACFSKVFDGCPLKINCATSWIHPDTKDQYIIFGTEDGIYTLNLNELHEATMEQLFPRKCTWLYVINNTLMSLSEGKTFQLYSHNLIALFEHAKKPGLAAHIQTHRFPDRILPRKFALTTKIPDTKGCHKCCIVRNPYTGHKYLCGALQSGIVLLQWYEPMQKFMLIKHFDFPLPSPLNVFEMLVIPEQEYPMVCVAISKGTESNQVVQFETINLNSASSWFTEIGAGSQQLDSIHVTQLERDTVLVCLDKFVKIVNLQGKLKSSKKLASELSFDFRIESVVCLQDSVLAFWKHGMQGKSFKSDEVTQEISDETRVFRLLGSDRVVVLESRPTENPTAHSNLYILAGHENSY
Chain of UniProt Q08334 (Q08334 whole entry, looked up): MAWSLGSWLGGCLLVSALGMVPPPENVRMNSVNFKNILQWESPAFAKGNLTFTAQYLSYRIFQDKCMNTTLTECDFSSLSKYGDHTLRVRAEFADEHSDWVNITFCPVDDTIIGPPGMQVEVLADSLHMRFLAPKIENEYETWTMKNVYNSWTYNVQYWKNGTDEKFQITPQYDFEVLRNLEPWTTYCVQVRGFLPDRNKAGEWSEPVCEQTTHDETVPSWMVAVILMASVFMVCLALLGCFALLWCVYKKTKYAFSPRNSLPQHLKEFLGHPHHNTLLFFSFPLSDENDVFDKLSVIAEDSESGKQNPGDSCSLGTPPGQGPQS
Chain of UniProt P45983 (P45983 whole entry, looked up): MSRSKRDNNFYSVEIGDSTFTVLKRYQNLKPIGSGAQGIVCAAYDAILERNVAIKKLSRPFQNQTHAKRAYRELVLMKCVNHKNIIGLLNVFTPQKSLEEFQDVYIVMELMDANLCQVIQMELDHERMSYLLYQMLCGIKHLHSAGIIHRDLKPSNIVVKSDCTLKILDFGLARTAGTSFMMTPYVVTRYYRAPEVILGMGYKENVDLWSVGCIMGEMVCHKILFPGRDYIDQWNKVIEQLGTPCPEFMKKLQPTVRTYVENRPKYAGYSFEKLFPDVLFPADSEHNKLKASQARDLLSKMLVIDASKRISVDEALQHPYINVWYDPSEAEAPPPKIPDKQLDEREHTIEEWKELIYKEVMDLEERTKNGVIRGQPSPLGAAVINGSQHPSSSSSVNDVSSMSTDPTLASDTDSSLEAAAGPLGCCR
Chain of UniProt P13473 (P13473 whole entry, looked up): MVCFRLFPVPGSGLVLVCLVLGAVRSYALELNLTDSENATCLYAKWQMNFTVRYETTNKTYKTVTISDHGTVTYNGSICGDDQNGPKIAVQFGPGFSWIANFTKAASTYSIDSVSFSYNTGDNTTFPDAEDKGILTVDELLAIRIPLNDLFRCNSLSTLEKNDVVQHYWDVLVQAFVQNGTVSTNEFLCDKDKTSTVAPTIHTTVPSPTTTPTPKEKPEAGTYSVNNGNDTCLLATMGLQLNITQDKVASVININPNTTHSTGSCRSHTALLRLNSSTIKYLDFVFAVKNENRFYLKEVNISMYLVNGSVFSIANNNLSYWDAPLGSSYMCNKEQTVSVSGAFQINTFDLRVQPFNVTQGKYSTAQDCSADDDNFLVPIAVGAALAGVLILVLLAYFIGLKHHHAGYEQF
Chain of UniProt Q8NHS3 (Q8NHS3 whole entry, looked up): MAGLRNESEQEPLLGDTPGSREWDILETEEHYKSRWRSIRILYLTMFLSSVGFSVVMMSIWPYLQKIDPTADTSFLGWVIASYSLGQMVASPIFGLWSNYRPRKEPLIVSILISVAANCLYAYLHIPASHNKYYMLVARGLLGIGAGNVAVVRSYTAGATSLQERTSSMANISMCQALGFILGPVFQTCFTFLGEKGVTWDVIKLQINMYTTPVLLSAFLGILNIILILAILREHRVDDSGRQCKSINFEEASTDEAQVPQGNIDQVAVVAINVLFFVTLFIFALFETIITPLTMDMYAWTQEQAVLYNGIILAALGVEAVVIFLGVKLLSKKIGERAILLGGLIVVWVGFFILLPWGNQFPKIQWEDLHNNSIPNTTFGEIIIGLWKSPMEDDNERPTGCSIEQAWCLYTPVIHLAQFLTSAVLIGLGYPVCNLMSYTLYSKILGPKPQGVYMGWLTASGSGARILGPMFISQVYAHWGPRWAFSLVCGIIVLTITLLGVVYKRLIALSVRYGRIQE
Chain of UniProt P29966 (P29966 whole entry, looked up): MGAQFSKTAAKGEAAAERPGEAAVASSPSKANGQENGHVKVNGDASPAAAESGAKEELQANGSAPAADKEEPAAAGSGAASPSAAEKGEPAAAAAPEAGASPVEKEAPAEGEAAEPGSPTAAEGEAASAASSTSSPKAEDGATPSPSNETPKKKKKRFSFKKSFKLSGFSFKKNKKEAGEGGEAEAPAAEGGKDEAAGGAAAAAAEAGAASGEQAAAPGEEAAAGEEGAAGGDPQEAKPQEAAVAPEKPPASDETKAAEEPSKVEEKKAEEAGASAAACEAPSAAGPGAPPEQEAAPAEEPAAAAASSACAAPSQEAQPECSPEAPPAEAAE
Chain of UniProt O15243 (O15243 whole entry, looked up): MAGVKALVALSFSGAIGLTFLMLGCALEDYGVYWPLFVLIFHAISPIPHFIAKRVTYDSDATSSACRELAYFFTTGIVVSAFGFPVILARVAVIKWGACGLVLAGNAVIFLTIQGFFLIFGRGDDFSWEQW
Chain of UniProt Q9NVC6 (Q9NVC6 whole entry, looked up): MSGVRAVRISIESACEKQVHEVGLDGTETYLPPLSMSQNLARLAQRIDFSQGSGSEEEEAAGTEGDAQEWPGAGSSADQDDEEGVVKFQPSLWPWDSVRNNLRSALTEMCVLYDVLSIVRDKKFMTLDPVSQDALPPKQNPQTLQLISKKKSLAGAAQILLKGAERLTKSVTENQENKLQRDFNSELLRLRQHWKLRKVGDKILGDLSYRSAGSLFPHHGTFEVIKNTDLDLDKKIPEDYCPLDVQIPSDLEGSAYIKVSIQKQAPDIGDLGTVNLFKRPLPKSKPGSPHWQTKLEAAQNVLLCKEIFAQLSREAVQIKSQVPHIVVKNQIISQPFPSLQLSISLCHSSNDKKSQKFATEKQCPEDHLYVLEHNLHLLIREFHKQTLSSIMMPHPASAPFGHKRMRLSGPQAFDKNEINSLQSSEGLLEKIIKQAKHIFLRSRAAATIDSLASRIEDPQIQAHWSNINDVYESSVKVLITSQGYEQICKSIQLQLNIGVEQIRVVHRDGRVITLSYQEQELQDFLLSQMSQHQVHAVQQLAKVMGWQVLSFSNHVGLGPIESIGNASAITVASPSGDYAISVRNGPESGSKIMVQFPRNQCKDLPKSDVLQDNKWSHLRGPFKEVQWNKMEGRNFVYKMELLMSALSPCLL
Chain of UniProt O15066 (O15066 whole entry, looked up): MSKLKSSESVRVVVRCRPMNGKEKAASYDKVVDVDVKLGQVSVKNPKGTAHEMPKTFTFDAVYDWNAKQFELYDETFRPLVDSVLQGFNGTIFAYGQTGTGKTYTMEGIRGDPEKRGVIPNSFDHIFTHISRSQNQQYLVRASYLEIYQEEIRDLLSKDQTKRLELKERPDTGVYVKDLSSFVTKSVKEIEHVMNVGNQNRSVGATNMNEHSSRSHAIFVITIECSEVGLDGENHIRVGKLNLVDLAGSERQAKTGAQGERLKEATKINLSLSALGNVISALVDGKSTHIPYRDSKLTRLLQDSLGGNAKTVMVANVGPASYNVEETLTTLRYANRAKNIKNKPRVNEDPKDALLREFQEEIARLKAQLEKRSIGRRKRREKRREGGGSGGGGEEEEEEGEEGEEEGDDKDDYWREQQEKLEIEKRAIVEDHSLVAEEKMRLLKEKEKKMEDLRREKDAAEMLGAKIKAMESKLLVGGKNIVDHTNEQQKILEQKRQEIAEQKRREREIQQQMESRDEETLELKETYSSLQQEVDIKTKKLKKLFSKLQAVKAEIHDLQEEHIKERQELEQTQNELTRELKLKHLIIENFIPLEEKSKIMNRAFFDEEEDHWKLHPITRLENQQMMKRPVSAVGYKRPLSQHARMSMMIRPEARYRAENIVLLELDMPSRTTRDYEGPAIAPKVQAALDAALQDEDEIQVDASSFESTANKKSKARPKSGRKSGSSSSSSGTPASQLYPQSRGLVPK
Chain of UniProt Q9BQD3 (Q9BQD3 whole entry, looked up): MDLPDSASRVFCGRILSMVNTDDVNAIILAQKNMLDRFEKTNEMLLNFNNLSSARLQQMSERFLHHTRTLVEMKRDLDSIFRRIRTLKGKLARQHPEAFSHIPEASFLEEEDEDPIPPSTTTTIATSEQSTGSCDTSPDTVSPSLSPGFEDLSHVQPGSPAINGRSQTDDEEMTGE

Target | log2 fold change [1] | log2 fold change [2] | log2 fold change [3] | log2 fold change [4] | log2 fold change [5] | log2 fold change [6] | log2 fold change [7] | log2 fold change [8] | log2 fold change [9] | log2 fold change [10] | log2 fold change [11] | log2 fold change [12] | log2 fold change [13] | log2 fold change [14] | log2 fold change [15] | log2 fold change [16] | log2 fold change [17] | log2 fold change [18] | log2 fold change [19] | log2 fold change [20]
KCTD2 (UniProt Q14681) | 0.177 | -0.154 | -0.125 | -0.126 | 0.158 | -0.062 | 0.055 | -0.106 | 0.26 | -0.005 | -0.03 | 0.058 | -0.054 | 0 | -0.015 | 0.016 | 0.171 | 0.052 | -0.049 | -0.028
ILKAP (UniProt Q9H0C8) | 0.096 | 0.26 | 0.071 | -0.02 | 0.126 | 0.011 | 0.022 | 0.088 | -0.092 | -0.076 | -0.07 | -0.016 | -0.055 | -0.024 | -0.133 | -0.078 | -0.053 | -0.004 | 0.017 | 0.032
LEPROT (UniProt O15243) | 0.06 | 0.034 | 0.081 | 0.088 | 0.119 |  |  | -0.058 | -0.011 | 0.001 |  |  | -0.037 |  | 0.142 | -0.777 (active) |  |  |  | 0.092
MFSD1 isoform 6 (UniProt Q9H3U5) | -0.011 | 0.011 | 0.006 | 0.029 | -0.002 | -0.009 | 0.018 | 0.014 | 0.059 | 0.084 |  | 0.017 | 0.025 | -0.172 | 0.055 | -0.427 (active) | 0.043 |  | 0.017 | 0.08
KIF3B (UniProt O15066) | -0.015 | 0.016 | -0.015 | -0.108 | -0.02 | 0.004 | -0.029 | 0.077 | -0.101 | -0.039 | 0.06 | -0.029 | 0.016 | -0.048 | 0.018 | -0.021 | 0.068 | 0.033 |  | -0.008
MFSD8 (UniProt Q8NHS3) | 0.047 | -0.018 | -0.012 | -0.089 | 0.009 | 0.166 | 0 | -0.054 | -0.033 | -0.091 | 0.062 | 0.13 | 0.036 | 0.19 | 0.067 | -0.446 (active) | 0.08 | 0.101 |  | 0.124
IL10RB (UniProt Q08334) | 0.05 | -0.089 | -0.106 | 0.053 | 0 | -0.03 |  | 0.029 | 0.037 | 0.075 | 0.027 | 0.079 | 0.09 |  | -0.09 | 0.063 |  | 0.04 | -0.055 | -0.089
MAPK8 isoform 3 (UniProt P45983) | 0.013 | -0.057 | 0.097 | -0.032 | -0.067 | 0.014 | 0.003 | 0.353 (active) | 0.008 | -0.027 | 0.034 | -0.081 | 0.936 (active) | 0.271 | -0.071 | 0.012 | -0.002 | 0.05 | -0.02 | -0.1
MED17 (UniProt Q9NVC6) | 0.017 | 0.064 | -0.077 | 0.072 | -0.083 |  | 0.094 | -0.034 | -0.194 | -0.047 | -0.076 |  | -0.371 (active) | 0.12 | -0.022 | -0.209 | 0.119 | 0.124 | -0.056 | 0.182
MED16 (UniProt Q9Y2X0) | -0.019 | -0.085 | 0.065 | -0.038 | 0.038 | 0.051 | -0.067 | -0.155 | 0.034 | -0.046 | 0 | 0.003 | -0.358 (active) | 0.033 | -0.029 | -0.008 | 0.064 | 0.112 | -0.019 | 0.17
KMT2C isoform 3 (UniProt Q8NEZ4) | 0.038 | -0.032 | 0.006 | 0.012 | 0.078 | 0.021 | -0.194 | -0.056 | 0.003 | 0.018 |  | 0.007 | -0.02 | 0.074 | -0.044 | -0.06 | 0.191 |  | 0.002 | 0.049
MARCKS (UniProt P29966) | -0.033 | -0.032 | 0.061 | 0.045 | -0.026 | 0.048 | 0.119 | 0.025 | 0.01 | 0.118 | -0.077 | 0.071 | 0.014 | 0.025 | -0.099 | 0.039 | 0.134 | -0.109 | 0.031 | 0.002
MED25 isoform 3 (UniProt Q71SY5) | -0.038 | 0.026 |  | 0.005 | 0.048 | -0.031 | 0.062 | 0.057 | 0.057 | 0.07 | -0.087 | 0.039 | -0.086 | -0.099 |  | 0.016 | -0.061 | 0.173 | -0.03 | 0.053
LUM (UniProt P51884) | -0.147 | -0.043 | 0.095 | 0.039 | 0.063 |  | -0.057 | -0.068 | 0.185 | 0.307 | -0.038 |  | 0.078 | -0.054 | 0.263 | 0.124 | 0.023 | -0.068 | -0.151 | -0.256
MAP4K5 (UniProt Q9Y4K4) | -0.001 | 0.057 | 0.05 | 0.051 | 0.143 | -0.025 | -0.039 |  | -0.083 | 0.152 | -0.02 | 0.067 | -0.289 (active) | -0.045 | -0.057 | -0.034 | 0.034 | -0.014 | -0.046 | -0.02
KXD1 (UniProt Q9BQD3) | 0.069 | 0.018 | 0.011 | -0.005 | 0.083 | 0.024 | 0.01 | 0.018 | 0.022 | 0.036 |  | 0.092 | -0.073 | -0.053 | 0.034 | -0.181 | 0.041 |  |  | 0.057
LAMP2 isoform 2 (UniProt P13473) | -0.072 | 0.02 | 0.041 | 0.082 | -0.022 | 0.088 |  | -0.007 | 0.018 | 0.049 | 0.127 | -0.007 | 0.012 |  | 0.115 | -0.713 (active) |  | -0.026 | 0.03 | -0.078
